Reference: PubChem BioAssay (EPA / NIEHS)
Active and inactive are the calls of the source. How the source made its calls: active means hit-call score of the fitted dose curve at least 0.9, where 1 is the maximum; inactive means score below 0.9.

assay: BSK_3C_uPAR: BioMAP Diversity Plus: 3C Assay for Urokinase-type plasminogen activator receptor (uPAR) Biomarker Activity (AID 2282998); conditions: BioMAP 3C HUVEC, uPAR biomarker ELISA; actives raise or lower the signal
Procedure, shortened: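 Dose primary human umbilical vein endothelial cells, incubate 24 h, measure cell-surface uPAR by ELISA, then fit the signal in both directions against the DMSO negative control.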

SMILES	outcome	AC50
COc1cc(S(=O)(=O)O)c(C)cc1N=Nc1c(O)ccc2cc(S(=O)(=O)O)ccc12	inactive	–
COCCOC[C@H](CC1(C(=O)NC2CCC(C(=O)O)CC2)CCCC1)C(=O)Oc1ccc2c(c1)CCC2 (some centres undefined)	inactive	–
CN1CCCC1=O	inactive	–
COc1ccc(S(=O)(=O)N2C(=O)[C@@](c3ccccc3OC)(N3C[C@H](O)C[C@H]3C(=O)N(C)C)c3cc(Cl)ccc32)c(OC)c1	–	20 µM (active)
CCOC(=O)CCC(=O)OCC	inactive	–
COc1ccc2c(c1)c(CC(=O)O)c(C)n2C(=O)c1ccc(Cl)cc1	inactive	–
NS(=O)(=O)c1cc2c(cc1Cl)NCNS2(=O)=O	inactive	–
CCCCCCCCCCCCCO	–	33.7 µM (active)
CC=Cc1ccc(O)c(OC)c1	inactive	–
Cc1ccc(Cl)cc1	inactive	–
CCCc1cc(=O)[nH]c(=S)[nH]1	inactive	–
Cc1ccc(N(C)C)cc1	inactive	–
CCOc1ccc2c(c1)C(C)=CC(C)(C)N2	inactive	–
CC1=C(/C=C/C(C)=C/C=C/C(C)=C/CO)C(C)(C)CCC1	inactive	–
NCCO	inactive	–
CNC(=O)[C@H]1O[C@@H](n2cnc3c(NCc4cc(Cl)ccc4OCc4cc(C)no4)ncnc32)[C@H](O)[C@@H]1N	inactive	–
O=c1[nH]cc(F)c(=O)[nH]1	inactive	–
O=C(O)Cc1ccccc1Nc1c(Cl)cccc1Cl	inactive	–
CCCCc1ccc2c(n1)[C@@H](c1ccc(OC)cc1C[C@H](C)C(=O)O)[C@H](C(=O)O)[C@H]2c1ccc2c(c1)OCO2	inactive	–
CC(=O)OCCOCCOCCOC(C)=O	inactive	–
Cc1c(C(=O)O)c(O)cc2c1C(=O)c1c(O)c([C@@H]3O[C@H](CO)[C@@H](O)[C@H](O)[C@H]3O)c(O)c(O)c1C2=O	inactive	–
CC(=O)OC/C=C(\C)CCC=C(C)C	inactive	–
CCCCCCCCCCCCCCCC	inactive	–
Cc1ccccc1Cl	inactive	–
C=CCc1ccc(O)c(OC)c1	inactive	–
Cc1cc(NC(=O)C(=O)O)cc(C)c1Oc1ccc(O)c2c1CCC2	inactive	–
CC(=O)C(C)=CC1C(C)=CCCC1(C)C (centres undefined)	inactive	–
FC(F)(F)C(F)(F)C(F)(F)C(F)(F)C(F)(F)C(F)(F)CCI	inactive	–

assay: BSK_3C_VCAM1: BioMAP Diversity Plus: 3C Assay for Vascular cell adhesion molecule 1 (VCAM1) Biomarker Activity (AID 2282999); conditions: BioMAP 3C HUVEC, VCAM1 ELISA, cytokine-stimulated; actives raise or lower the signal
Procedure, shortened: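 Human umbilical vein endothelial cells (3C system), biomarker read by ELISA 24 h after dosing; bidirectional fit against DMSO baseline. Cytotoxicity tracked by SRB total-protein staining in parallel cultures at biomarker time.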

SMILES	outcome	AC50
COc1cc(S(=O)(=O)O)c(C)cc1N=Nc1c(O)ccc2cc(S(=O)(=O)O)ccc12	inactive	–
COCCOC[C@H](CC1(C(=O)NC2CCC(C(=O)O)CC2)CCCC1)C(=O)Oc1ccc2c(c1)CCC2 (some centres undefined)	inactive	–
CN1CCCC1=O	inactive	–
COc1ccc(S(=O)(=O)N2C(=O)[C@@](c3ccccc3OC)(N3C[C@H](O)C[C@H]3C(=O)N(C)C)c3cc(Cl)ccc32)c(OC)c1	–	28.8 µM (active)
CCOC(=O)CCC(=O)OCC	inactive	–
COc1ccc2c(c1)c(CC(=O)O)c(C)n2C(=O)c1ccc(Cl)cc1	inactive	–
NS(=O)(=O)c1cc2c(cc1Cl)NCNS2(=O)=O	inactive	–
CCCCCCCCCCCCCO	–	35.6 µM (active)
CC=Cc1ccc(O)c(OC)c1	inactive	–
Cc1ccc(Cl)cc1	inactive	–
CCCc1cc(=O)[nH]c(=S)[nH]1	inactive	–
Cc1ccc(N(C)C)cc1	inactive	–
CCOc1ccc2c(c1)C(C)=CC(C)(C)N2	inactive	–
CC1=C(/C=C/C(C)=C/C=C/C(C)=C/CO)C(C)(C)CCC1	–	33 µM (active)
NCCO	inactive	–
CNC(=O)[C@H]1O[C@@H](n2cnc3c(NCc4cc(Cl)ccc4OCc4cc(C)no4)ncnc32)[C@H](O)[C@@H]1N	inactive	–
O=c1[nH]cc(F)c(=O)[nH]1	inactive	–
O=C(O)Cc1ccccc1Nc1c(Cl)cccc1Cl	inactive	–
CCCCc1ccc2c(n1)[C@@H](c1ccc(OC)cc1C[C@H](C)C(=O)O)[C@H](C(=O)O)[C@H]2c1ccc2c(c1)OCO2	inactive	–
CC(=O)OCCOCCOCCOC(C)=O	inactive	–
Cc1c(C(=O)O)c(O)cc2c1C(=O)c1c(O)c([C@@H]3O[C@H](CO)[C@@H](O)[C@H](O)[C@H]3O)c(O)c(O)c1C2=O	inactive	–
CC(=O)OC/C=C(\C)CCC=C(C)C	inactive	–
CCCCCCCCCCCCCCCC	inactive	–
Cc1ccccc1Cl	inactive	–
C=CCc1ccc(O)c(OC)c1	inactive	–
Cc1cc(NC(=O)C(=O)O)cc(C)c1Oc1ccc(O)c2c1CCC2	inactive	–
CC(=O)C(C)=CC1C(C)=CCCC1(C)C (centres undefined)	inactive	–
FC(F)(F)C(F)(F)C(F)(F)C(F)(F)C(F)(F)C(F)(F)CCI	inactive	–

assay: BSK_4H_Eotaxin3: BioMAP Diversity Plus: 4H Assay for Eotaxin 3 Biomarker Activity (AID 2283000); conditions: primary human endothelial cells (HUVEC); actives raise or lower the signal;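 on outcome: CCL26 protein level quantified by ELISA in parallel with SRB cytotoxicity check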
Procedure, shortened: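 Readout is Eotaxin-3 (CCL26) level by ELISA in primary human umbilical vein endothelial cells harvested 24 h after chemical exposure; activity fitted in both directions against DMSO control.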

SMILES	outcome	AC50
COc1cc(S(=O)(=O)O)c(C)cc1N=Nc1c(O)ccc2cc(S(=O)(=O)O)ccc12	inactive	–
COCCOC[C@H](CC1(C(=O)NC2CCC(C(=O)O)CC2)CCCC1)C(=O)Oc1ccc2c(c1)CCC2 (some centres undefined)	inactive	–
CN1CCCC1=O	inactive	–
COc1ccc(S(=O)(=O)N2C(=O)[C@@](c3ccccc3OC)(N3C[C@H](O)C[C@H]3C(=O)N(C)C)c3cc(Cl)ccc32)c(OC)c1	inactive	–
CCOC(=O)CCC(=O)OCC	inactive	–
COc1ccc2c(c1)c(CC(=O)O)c(C)n2C(=O)c1ccc(Cl)cc1	inactive	–
NS(=O)(=O)c1cc2c(cc1Cl)NCNS2(=O)=O	inactive	–
CCCCCCCCCCCCCO	–	38.8 µM (active)
CC=Cc1ccc(O)c(OC)c1	inactive	–
Cc1ccc(Cl)cc1	inactive	–
CCCc1cc(=O)[nH]c(=S)[nH]1	–	0.666 µM (active)
Cc1ccc(N(C)C)cc1	inactive	–
CCOc1ccc2c(c1)C(C)=CC(C)(C)N2	inactive	–
CC1=C(/C=C/C(C)=C/C=C/C(C)=C/CO)C(C)(C)CCC1	–	15.6 µM (active)
NCCO	inactive	–
CNC(=O)[C@H]1O[C@@H](n2cnc3c(NCc4cc(Cl)ccc4OCc4cc(C)no4)ncnc32)[C@H](O)[C@@H]1N	inactive	–
O=c1[nH]cc(F)c(=O)[nH]1	inactive	–
O=C(O)Cc1ccccc1Nc1c(Cl)cccc1Cl	inactive	–
CCCCc1ccc2c(n1)[C@@H](c1ccc(OC)cc1C[C@H](C)C(=O)O)[C@H](C(=O)O)[C@H]2c1ccc2c(c1)OCO2	inactive	–
CC(=O)OCCOCCOCCOC(C)=O	inactive	–
Cc1c(C(=O)O)c(O)cc2c1C(=O)c1c(O)c([C@@H]3O[C@H](CO)[C@@H](O)[C@H](O)[C@H]3O)c(O)c(O)c1C2=O	inactive	–
CC(=O)OC/C=C(\C)CCC=C(C)C	inactive	–
CCCCCCCCCCCCCCCC	inactive	–
Cc1ccccc1Cl	inactive	–
C=CCc1ccc(O)c(OC)c1	inactive	–
Cc1cc(NC(=O)C(=O)O)cc(C)c1Oc1ccc(O)c2c1CCC2	inactive	–
CC(=O)C(C)=CC1C(C)=CCCC1(C)C (centres undefined)	inactive	–
FC(F)(F)C(F)(F)C(F)(F)C(F)(F)C(F)(F)C(F)(F)CCI	inactive	–
